# The campaign covered roughly 38,000 compounds. About 1,200 (3.2%) showed an effect of 50% or more. The median lay at about -58%. The list comes from a sample in which strong results are over-represented; it also holds similar structures and randomly drawn compounds.
# Tested on: Plasmodium falciparum
# Test: Calibr Malaria Delayed Death Assay SOP
# Assay type: functional, organism-based
# Set-up: scale not given: in the data most compounds retested in dose-response had high values
# Settings: concentration 4.99e-06 (unit not given; other assays of the set use mol/L)
row,SMILES,Percent Effect [%]
1,CCc1ccc(CN(CCN(C)C)Cc2ccc(C)s2)nc1,91.79
2,O=C(Cn1nc(C(F)(F)F)c(Br)c1C1CC1)N1CCOCC1,-21.49
3,COc1cccc(CNc2nc(C)cc(C)n2)c1OC,-94.43
4,COc1ccc(C2(C(=O)NC3CCc4nccn4C3)CCCC2)cc1 (stereo unspecified),46.07
5,Cc1nc[nH]c1CN(Cc1ccccc1)Cc1nccs1,74.62
6,Cc1csc(CNCC(C)c2nc3ccccc3o2)n1 (stereo unspecified),-35.1
7,CC(C)c1cccc(S(=O)(=O)NCCCN2CCC(O)CC2)c1,31.74
8,CCC(C)N(Cc1ccncc1)Cc1ccc(-n2cccn2)cc1 (stereo unspecified),-4.562
9,Cc1nc(CO[C@H]2CN(Cc3cccs3)[C@@H]3COC[C@H]23)cs1.O=C(O)C(F)(F)F.O=C(O)C(F)(F)F,-73.25
10,O=C(O)C(F)(F)F.O=C(O)C(F)(F)F.O=C(O)C(F)(F)F.c1cnc(N2CCN(C3CCC[C@@H]4CN(CC5CC5)C[C@H]34)CC2)nc1 (stereo partly specified),48.04
11,CC(C)C(=O)NCCC(=O)N1CCN(c2ccccn2)CC1,-182.3
12,COC(=O)NCC(=O)NCC(C)(C)c1cccc(Br)c1,84.11
13,COc1ccc(NC(=O)c2cc3c([nH]c2=O)CCCC3=O)c(OC)c1,-49.85
14,Cl.Cl.OC(CN1CCN(Cc2cc(F)ccc2F)CC1)C1CC1 (stereo unspecified),0.4009
15,COc1cccc(-c2n[nH]cc2CNC2CCC(O)CC2)c1.Cl (stereo unspecified),-76.02
16,CC(C(=O)NCC1CCCCC1)S(=O)(=O)Cc1csc(-c2cccs2)n1 (stereo unspecified),-110.5
17,Cc1nn(C)c(Oc2ccccc2)c1CNC1CCOc2ccccc21 (stereo unspecified),-79.66
18,O=C(NCC1(O)CCOC1)NCC1(c2ccccc2Cl)CC1 (stereo unspecified),1.417
19,COc1ccc(C(=O)C2CCCN(CCc3ccccc3)C2)c(OC)c1 (stereo unspecified),71.36
20,Cc1cc(CN2CCC(CNS(=O)(=O)c3ccccc3F)CC2)c(C)o1,78.36
21,O=S(=O)(NCC1CCOC1)N1CCc2ccccc2C1 (stereo unspecified),-79.01
22,CN(C)[C@H]1CCN(c2ccnc(C(=O)NCc3ccco3)c2)C1,-104.8
23,CN(C)CCNC(=O)C1Cc2nc(-c3ccsc3)sc2N1CC1CC1.O=C(O)C(F)(F)F (stereo unspecified),9.733
24,CC(O)(CN1CCC(O)CC1)c1cccc(C(F)(F)F)c1 (stereo unspecified),56.04
25,CC(C)[C@@H]1CN(C(=O)C2(c3ccccc3)CCN(C)CC2)C[C@H]1N(C)C,83.06
26,O=S(=O)(Cc1c(F)cccc1Cl)NCCCN1CCCCCC1,47.99

row,SMILES,Percent Effect [%]
1,Cn1cccc1C(=O)NCc1cn2c(n1)CN(CC1CCOCC1)CC2.O=C(O)C(F)(F)F,-71.57
2,Cc1ccc(N2CCC(C(=O)NC3CCc4nccn4C3)CC2)nc1 (stereo unspecified),-14.8
3,CN(Cc1ccco1)C[C@H]1OC[C@@H]2CCN(Cc3cccnc3)C[C@@H]21.O=C(O)C(F)(F)F.O=C(O)C(F)(F)F.O=C(O)C(F)(F)F,-41.37
4,CC1c2ncc(CN3CCN(C)CC3)n2CCN1Cc1ccccn1.O=C(O)C(F)(F)F.O=C(O)C(F)(F)F.O=C(O)C(F)(F)F.O=C(O)C(F)(F)F (stereo unspecified),-124
5,CNC(=O)c1ccc2c(c1)C1(CCN(CC3CC3)CC1)C(=O)N2.O=C(O)C(F)(F)F,-45
6,CN(C)c1nc(N)nc(CN2CCC(c3nc4ccccc4o3)CC2)n1,8.177
7,O=C1CC2(CCCC2)CC(=O)N1Cc1nc2ncccn2n1,-57.36
8,Cc1ncc(CN2CCCC2)c2cc(C(=O)c3ccc(Br)cc3)oc12.Cl,66.17
9,Cc1cnn(CC2CCCN2C(=O)c2n[nH]c3ccccc23)c1 (stereo unspecified),-56.22
10,c1ccc(COCC2CN(Cc3ccsc3)Cc3nccn3C2)nc1 (stereo unspecified),1.035
11,O=C(Nc1cccc(OCC(F)F)n1)c1ccncc1,-44.55
12,COc1ccc(Br)cc1CC(=O)N1CCCC1,-142.1
13,O=C(Nc1ccccn1)NC1CCN(c2ccccc2OC(F)F)C1 (stereo unspecified),9.794
14,Clc1ccccc1-c1cc(CNc2ncnc3c2CCNCC3)no1,79.72
15,CN1CCN(Cc2c(-c3ccco3)[nH]c3ncccc23)CC1,-17.66
16,Cc1nn(CC(C)C)c(N(C)C)c1CNCc1ccc(CO)c(F)c1,-6.96
17,CCn1ncnc1CN1CCc2[nH]cnc2C1c1ccccn1 (stereo unspecified),-50.88
18,CCCc1cnc(C)nc1N1CCC(Cc2ccc(CO)cc2)C1 (stereo unspecified),-3.438
19,CC1CCC(NC(=O)NCC(C)(C)CCS(C)(=O)=O)CC1 (stereo unspecified),-129.7
20,CCN(C(C)c1cccc(O)c1)S(=O)(=O)c1cccnc1 (stereo unspecified),75.64
21,CCN(CC)c1nc(C)cc(C(=O)Nc2cnn(CC)c2)n1,-148
22,CCN(C(=O)CN1CCCC1c1ccc(OC)cc1)c1ccccc1 (stereo unspecified),17.94
23,OC(CNC1CCSCC1)c1cccc(OCc2ccccc2)c1 (stereo unspecified),73.71
24,CC(=O)N1CCCC1c1cccc(Cc2ccccc2Cl)n1 (stereo unspecified),-62.89
25,CC(C)COCCNC1CCN(c2ccccn2)CC1,60.11
26,O=C1CCCCN1CCC(=O)N1CCCCC1c1ccc(F)cc1 (stereo unspecified),-57.96

row,SMILES,Percent Effect [%]
1,Cc1nn(C)c(N(C)C)c1CNC1CCOc2c(F)cccc21 (stereo unspecified),-94.95
2,O=S1(=O)CCCN(Cc2ccccc2OCC(F)(F)F)CC1,-23.25
3,COc1ccc(NC(=O)CCN2CC=C(c3cnn(C)c3)CC2)c(C)c1,-34.98
4,N#Cc1cccc(CN2C(=O)C3(CCNCC3)Nc3ccccc32)c1,66.93
5,CS(=O)(=O)CCCNC1(c2cccc(F)c2)CC1,-29.12
6,CCOC(=O)c1cnn(-c2cc(Oc3ccccc3C)ncn2)c1N,-71.43
7,Cc1csc2ncnc(N3CCCC(Cn4cc(C(C)(C)O)nn4)C3)c12 (stereo unspecified),-82.82
8,Cc1ccc(N2CCC(N3C[C@@H](CN(C)C)[C@@H](CO)C3)CC2)cc1,0.06165
9,COc1ccccc1CN1CC(O)CN(C(=O)OCC(C)C)CC1=O (stereo unspecified),-17.94
10,CCN1CCN(S(=O)(=O)c2cc(C)c(Cl)cc2Cl)CC1,62.85
11,COc1ccc(NC(=O)c2ccc(-n3ncc(C#N)c3N)cc2)cn1,80.07
12,O=C(NCCN1CCOCC1)C1=NOC2(CCN(Cc3nccs3)C2)C1 (stereo unspecified),-143.8
13,CC(C)n1ccnc1C1CCCN(Cc2ccc(F)c(F)c2)C1 (stereo unspecified),8.859
14,CCc1nc(CCNC(=O)Nc2cccc(C(=O)NC)c2C)cs1,-100.3
15,NC(=O)CCC1CCCN(c2ccnc3cc(F)ccc23)C1 (stereo unspecified),82.57
16,CNS(=O)(=O)c1cccc(C(C)NCc2ccc(F)c(F)c2)c1 (stereo unspecified),8.659
17,OC(CNc1ncnc2c1CCNCC2)C(F)(F)F (stereo unspecified),-185.3
18,CC1c2ncc(COc3cccnc3)n2CCN1C(=O)C1=CCCCC1.O=C(O)C(F)(F)F (stereo unspecified),-13.51
19,O=C(NCCN1CCC(c2cccs2)CC1)c1ccccc1C(F)(F)F,31.51
20,COc1ccc(C(C)NC(=O)NCCc2ccc(C)nc2)c(OC)c1 (stereo unspecified),-63.03
21,COCCCNC(=O)c1ccn(-c2ccc3ccccn23)n1,-7.182
22,CC(C)CC(NCc1cccs1)c1ccccn1 (stereo unspecified),-24.93
23,Cc1nn(C)c(N(C)C)c1CNCC(O)c1ccccc1 (stereo unspecified),-52.78
24,CCN(C)CC1CCN(C(=O)Nc2ccc(C)cc2)C1 (stereo unspecified),-13.91
25,CS(=O)(=O)CCCNC(=O)NC1CC(c2cccc(Cl)c2)C1 (stereo unspecified),-17.33
26,CNC(=O)COC(=O)c1ccn(-c2ccc(Cl)c(Cl)c2)n1,-33.36

row,SMILES,Percent Effect [%]
1,CCc1n[nH]c(C2CN(C(=O)c3ccc(NC4CC4)nc3)CCO2)n1 (stereo unspecified),-51.88
2,Cc1cc(N2CCC(NC(=O)CCc3ccco3)CC2)nc(C)n1,-35.38
3,CCSc1cc(C(=O)NCCC(=O)N(C)C)ccn1,-118.1
4,Cn1cc(CN2CCC(CCC(=O)NCc3ccc(F)cc3)CC2)cn1,-110.1
5,Cc1nc(CNc2nc(-c3ccco3)nc3c2CCNCC3)n[nH]1,-85.54
6,COc1cccc(CN2CC[C@H]3[C@@H](C2)[C@H](c2ccsc2)CN3C(C)=O)c1,52.59
7,CCC(O)CN1CCN(C(=O)c2cccc3c2OCC(=O)N3)CC1 (stereo unspecified),-136.7
8,Br.Cc1cc(C)c(N(CC(O)CNCc2ccccc2)S(C)(=O)=O)c(C)c1 (stereo unspecified),69.59
9,Cc1nn(C)c(C)c1CN(C)C(C(=O)O)c1ccc(F)cc1F (stereo unspecified),-28.09
10,O=C(C1CC(=O)N(c2n[nH]c3cc(Br)ccc23)C1)N1CCOCC1 (stereo unspecified),-162.5
11,Cc1csc(C(=O)N2CCCC(c3[nH]ncc3S(C)(=O)=O)C2)c1 (stereo unspecified),-79.4
12,O=C(CNC(=O)C1(c2ccc(F)cc2F)CCC1)Nc1cccnc1,-130.4
13,O=C(NCc1cccs1)[C@H]1CC[C@@H]2[C@@H](CCN2Cc2ccoc2)O1.O=C(O)C(F)(F)F,4.133
14,CS(=O)(=O)N1CCCC(Cc2cncc(Br)c2)CC1 (stereo unspecified),-9.475
15,Cn1ccnc1NC[C@@H]1CCC[C@@H]2CN(Cc3nccs3)C[C@@H]21.O=C(O)C(F)(F)F,-64.87
16,CC[C@]12CN3C[C@](CC)(CN(C1)C3c1[nH]c(=O)[nH]c(=O)c1C)C2=O (stereo partly specified),-91.51
17,CCCN(C(=O)c1cccnc1)c1nc2c(s1)CCc1c-2cnn1C,81.54
18,Cc1nc2oc(C(=O)N3CCOCC3)c(N)c2c2c1CCCC2,-269.1
19,COCCNC(=O)[C@@H]1CN(Cc2sccc2C)C[C@H]2OCC[C@H]21.O=C(O)C(F)(F)F,-28.67
20,O=C(CNc1cc(-n2cnnn2)ccc1F)NCc1ccccc1,-22.04
21,COc1cccc(OCCNS(=O)(=O)Cc2ccccc2)c1,-90.07
22,CCS(=O)(=O)c1ccccc1C(=O)N1CCCC(n2cccn2)C1 (stereo unspecified),-21.75
23,O=C(O)c1cc(-c2ccn(CC3CC3)n2)n2ccccc12,-79.58

# — ChEMBL document CHEMBL3988442, “University of Dundee, Small-Polar-MMV Screening Library” (2021)
